The text below walks through data of PubChem BioAssay AID1508600 (Functional Genomics Laboratory (NCATS/FGL), 2020).

In all, about 53,000 sequences went through this assay and about 3,700 (7%) were called active.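 How the source made its calls: active means gene knockdowns whose robust z-score for IL-1 alpha signal is at least 2 or at most -2, so actives lie on both sides; inactive means the rest.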 The entries come from a sample that favours actives as a whole.

This experiment can be described thus: Components of the Cytosolic LPS Sensing Pathway: Gene Identification via Genome-wide siRNA Screen.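 Further: robust z of the log signal after scaling to non-targeting control siRNA wells of the plate.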 The note with it: RAW264.7 macrophages, IL-1a HTRF, actives lie on both sides, screened at 100 nM (by protocol), cells primed 5 h with Pam3CSK4 first. The essentials: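 Knockdown: 100 nM siRNA, 48h, RAW264.7. Stimulation: Pam3CSK4 5 h, then LipidA via TransIT-TKO 24 h. Output: supernatant IL-1a HTRF, negative-control-normalized, log robust z-score; viability by CellTiter-Glo.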
On to GGAAGAAAGAAUUGAACUUTT against Add3, for which the z-score is 1.02 (inactive).

On to GCAUGACUCUCAGGUCAAGTT against Lman2, for which the z-score is 1.54 (inactive).

For the sequence GGAAGUUUGCUCCAGCCUUTT against Tmem33, the z-score was -0.202 (inactive).

For the sequence CGGACACACUUUGUUAUUATT against 4833420G17Rik, the z-score was 0.198 (inactive).

For the sequence GGUGUCUUUGCUCAGCUCATT against Lrfn4, the z-score was -2.93 (active).

As for GGAUUCCACAAUUUUUGUATT against Ncoa6, the z-score was -0.399 (inactive).

GGAAAUGACGAGAAGAAAGTT against Mapt: the z-score was -0.0597 (inactive).

Consider CGAAGGUCUGUUCGAGAACTT against Morn4, for which the z-score was 0.668 (inactive).

Consider GCACGAAGGUCGUUAUUAUTT against Wls, for which the z-score was -0.28 (inactive).

As to CGUAGGACUGAAUCAGCUUTT against Slc13a3, the z-score was -3.04 (active).

As to GGCUGUCCGUACCUAUAAATT against Cpb1, the z-score is -1.26 (inactive).

Take CGACUUUGGAGAAUUUCAATT against Synrg: the z-score was -0.573 (inactive).

As to GGUGCUAAAAAUGAGCCUUTT against Urm1, the z-score is -1.66 (inactive).

For the sequence GUACCUGAACUCAACUGAGTT against Ffar2, the z-score was -0.0572 (inactive).

Regarding GGAAGACAGGGACAAUACCTT against Car15, the z-score was -2.36 (active).

On to CGCAGGACGAUUAUGACGUTT against Pcdhb12, for which the z-score is 0.753 (inactive).

For GGAAGAUGGAGAUCAGACGTT against Foxd4, the z-score was -0.498 (inactive).

For CCCUCUACACUAUACCACATT against Olfr347, the z-score is -0.498 (inactive).

As to GCCAAAUUAAGUAUCUUGATT against Lamp2, the z-score is 0.371 (inactive).

For the sequence GGGUGUCAACCCUUUAGAUTT against C130026I21Rik, the z-score is 0.685 (inactive).

Take GGGUAGCUUUAAAUAAAGGTT against Olfr801: the z-score is 2.47 (active).

As to “GGUUCUUUCGAGAAUGGACTT against Nod1”, the z-score is -0.145 (inactive).

On to “GGACUGCUUUUUUUACUCATT against Mta2”, for which the z-score was -2.07 (active).

Regarding ACACCUGCCUGCAUCUACUTT against Tcp10a, the z-score was 1.5 (inactive).

Consider GGCCAAGCUAUAAGAAAUGTT against Cntnap2, for which the z-score is 0.201 (inactive).

For the sequence GCUGCAUUCGGUUACCACUTT against Olfml2b, the z-score is 0.677 (inactive).

Take GCUGUCAGAAAUCUUCGACTT against E2f4: the z-score was 2.65 (active).

Take GGUUGCGUGUGGUUACUAUTT against Herc4: the z-score is 0.161 (inactive).

For the sequence CCCACUGUGAAGAGAGGCATT against Xlr3c, the z-score is -1.41 (inactive).

For CGAAAAAGGGCUUUUAACUTT against Ndufs1, the z-score is 0.757 (inactive).

Regarding CCAGAUUAUGACAAAGCGUTT against Glyat, the z-score is -0.0538 (inactive).

As for CCCUAGUUACCAAUUCCACTT against Olfr293, the z-score was 2.61 (active).

Regarding GGGCAGUAAGGACAGUUUUTT against Oaz1, the z-score is 0.406 (inactive).

Take GGGAGAGCUGCUGUUUUUCTT against Rxfp3: the z-score is 1.46 (inactive).

In the case of GGCCAGGAAAGAUACAGGATT against Rab3c, the z-score is 0.486 (inactive).

On to GGUUUCGUUGUUCUUGUUGTT against Ttc33, for which the z-score was 0.55 (inactive).

Regarding GGUGCUAGGAAUGAACGGGTT against Ripply1, the z-score is 0.478 (inactive).

Consider CCCUUGUCCAGUGUGAGUUTT against Tmem184b, for which the z-score was 1.07 (inactive).

In the case of CGUGGUCUUCACGAUUGGATT against Pde4c, the z-score is 3.71 (active).

Take GGAGACAGAAUUCAAAACUTT against P2ry1: the z-score was 0.0725 (inactive).

As to GGUUGACGAAAUGACUAUATT against Adh4, the z-score was -0.105 (inactive).

For the sequence CCGAUUGAAUUACUCAGCATT against Bcas2, the z-score is 0.226 (inactive).

As for CCAGUGGAGUAAACUGUAATT against Ltbp1, the z-score is 2.24 (active).

Regarding CCGUGAUAAUGUAACACCUTT against Prtg, the z-score was 0.0383 (inactive).

For the sequence GGUUAUUCUGGUACAGGUUTT against Fndc3a, the z-score was 0.191 (inactive).

As to GGAGAACACUUUAAUGCUGTT against Ovch2, the z-score was 0.00992 (inactive).

As for GGCACAAACUAGAUGCAGATT against Ccdc68, the z-score is -0.669 (inactive).

As to GGCACAUAGCCAUACCAGATT against Fbxw17, the z-score was 0.0511 (inactive).

As for GGUUGAUGAAAAAACUGUATT against Itsn2, the z-score is 0.755 (inactive).

Turning to GGAGUUUGCCAGUCAGAUCTT against Ralgps1, the z-score was -2.11 (active).

Take GGAAGAAACGGAGACUCAATT against Dpf1: the z-score was 0.052 (inactive).

With GGAGGUAUACAGUAAGGAGTT against Fbxo32, the z-score is 0.542 (inactive).

On to GGCAUCCAUGUGCUCUUUCTT against Tex13a, for which the z-score is -2.49 (active).

For GGAGGAGUUCCAGAUCCACTT against Pald1, the z-score is -0.356 (inactive).

For the sequence GGUACAUUGGCAUUGUGAATT against Hnrnpf, the z-score was 0.525 (inactive).

For GCUUAACUAGUAUCCUAUGTT against Tas2r135, the z-score was -0.228 (inactive).

For the sequence GGACAUCGUGCUCUAUCUCTT against Nrarp, the z-score was -1.07 (inactive).

For GGUGCAACCAGUGUGUGAUTT against St6galnac6, the z-score was 4.22 (active).

On to CCAGAUUCUAUAAUAGAGUTT against Gabrp, for which the z-score is -0.232 (inactive).

For GCUUGUAUUGCUUGUCUUUTT against Olfr172, the z-score was 1.89 (inactive).

For GGAAAGAGAUUCUCUUCUATT against Nsun2, the z-score was -1.2 (inactive).

For the sequence GGAUACAGUUAAGAGAUAUTT against Xpr1, the z-score is -1.34 (inactive).

Take GGUCAUCCUUUUUCAGUACTT against Lhx6: the z-score was 2.28 (active).

For the sequence GGUGGAAGACUUCAGUGAATT against Clgn, the z-score is 0.384 (inactive).

For GCUCACUAUGUAAAGAGAATT against Itpk1, the z-score was 0.807 (inactive).

As for GCAACUUUAUAGCAGAAUCTT against Apbb3, the z-score was -0.874 (inactive).

GGAAAAUGGCAGAAAUGAATT against Vps26a: the z-score was -1.97 (inactive).

As to AGAGCAAAAACUCGAGCACTT against Sox15, the z-score is -0.253 (inactive).

For the sequence CCCAGGUGAGACCUUUACCTT against Fndc3b, the z-score is -1.76 (inactive).

As to GGCCUUUACAUGUCCCAGCTT against BC002059, the z-score was 0.456 (inactive).

Take GCGACUUAGAAAAGAACAGTT against Ccdc58: the z-score was 1.91 (inactive).

As for GGACUUGAUGACAGUGAAUTT against Strada, the z-score is -2.27 (active).

With GGCCUAGUUCCAGUUAUGCTT against Olfr1093, the z-score was -1.41 (inactive).

On to GGAUUUAUGGCAAGUUUCUTT against Ppp2r5e, for which the z-score was 0.00387 (inactive).

For the sequence CGAGAUGUCCCAGAAUCAUTT against Wdr75, the z-score was -2.26 (active).

GCAUUGACAAGAUAUCUAATT against Abhd17c: the z-score is 1.74 (inactive).

Regarding GGUUCUCUACAAAGUAAGUTT against Slc35e1, the z-score is -0.0459 (inactive).

With GCCACUUCCGGUCAACUAUTT against Cog1, the z-score is 0.801 (inactive).

CCCUUCUCUGAGACAACACTT against Tcirg1: the z-score was 1.42 (inactive).

As for CCUACAGCCACCUAAUAGATT against Olfr1196, the z-score was -0.346 (inactive).

Regarding GGUCAUCUCAGUACUACAATT against Dgat2, the z-score is 0.251 (inactive).

As to GGAGAAUGGCCACGUAAAATT against Marcks, the z-score is 0.294 (inactive).

Regarding GCAAGUGCGACUGUAUCUGTT against Gdpd2, the z-score is -2.2 (active).

On to GCUAGUGACUUUGAGAUUGTT against Msh5, for which the z-score is -0.75 (inactive).

In the case of CCGUGUUCCGAGGAUAUGUTT against Cyp2e1, the z-score is -0.212 (inactive).

With GUGCUUCUGAUCUCCUACATT against Olfr223, the z-score is 1 (inactive).

For GGUAACUGUUACACAAAUCTT against Tmem161b, the z-score was -0.291 (inactive).

Consider GCUUACUUUGGAACACAAATT against Tex18, for which the z-score is 1.22 (inactive).

For the sequence GGCUUUCAUUCUGCAGCUATT against Olfr1089, the z-score was -2.13 (active).

For CCAAAGAAGGUGAGAUUUGTT against Clstn1, the z-score was -0.161 (inactive).

Take GGACAGAUUCGACAAAGAGTT against Olfr1535: the z-score is -0.193 (inactive).

With GGACCAUUCUGAAGAGCAGTT against Il5ra, the z-score was 0.867 (inactive).

On to GCGAGAGAUUCUUUCCCUGTT against Traf6, for which the z-score is -1.24 (inactive).

In the case of CAGCGGCCGCGCUUCACCGTT against 4930404N11Rik, the z-score is 0.92 (inactive).

With GCACACUACAACGUAUCACTT against Stpg2, the z-score was 1.31 (inactive).

On to GGGAUGAAGUGUUCCAUCCTT against Ccdc187, for which the z-score was 2.88 (active).

Regarding CCAACAAUGAUUAAUCAGCTT against Meis1, the z-score is -1.38 (inactive).

As to GCUGGAAUAUCAUUUCCCATT against Pdpk1, the z-score is -1.01 (inactive).

On to GGGCUUCACUUCCUUAGGATT against Cog3, for which the z-score was 0.0276 (inactive).

For the sequence GCUGAGAGACUUGUGAAAUTT against Ndufb11, the z-score is 1.06 (inactive).

For GCUACCGUGGGCGAUGUAATT against Dbi, the z-score was -0.37 (inactive).

As for GGCUCAUCAGAUGUAAACATT against Efcab6, the z-score is -2.13 (active).

Take GCAUGUGGAGAAGAUGAGGTT against Tas2r143: the z-score is 0.793 (inactive).

On to GGUCUUUUCUACAUGUGGATT against Olfr389, for which the z-score was 0.268 (inactive).

CCUCUUCAACAAACAAGCATT against Zscan22: the z-score was -0.379 (inactive).

In the case of CGACAACACAGUUAUUAUUTT against Pld1, the z-score was 0.338 (inactive).

Turning to GCACACGUCCUAUAAAAAUTT against Rad54b, the z-score was 0.532 (inactive).
